High-throughput results: PubChem, National Center for Advancing Translational Sciences (NCATS)
Shown are actives, neighbours in structure and some others; about 21% of the full set was active somewhere.
HCV inhibitor = qHTS Assay for Inhibitors of Hepatitis C Virus (HCV); Huh7.5.1 HCVcc-Cre infection, luciferase reporter, 44 h; Potency, µM (titrated, usually from 41.8 µM), for inactives: at the highest dose activity change, negative = inhibition, hits mostly inhibitors; 340,000 tested, 3.4% active; also: potency is read from the fitted curve at half-maximal effect; % is scaled to controls: 0 for no effect and ±100 for the full control effect
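Cells (1,000/well) were plated 4 h before compound, then infected with HCVcc-Cre virus (~0.5 moi). After 44 h further culture, infection was read as luciferase luminescence following a 15 min substrate incubation at room temperature.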
Shiga toxin inh = A qHTS for Small Molecule Inhibitors of Shiga Toxin; inhibition, % at 38.7 µM; Vero cells, Shiga toxin protein synthesis inhibition reporter; 290,000 tested, 9.2% active; in the data active = inhibition mostly above about 28%, no sharp cut-off; inactive = mostly below about 43%; also: 0% is about no effect
AMA1-RON2 inh = qHTS for Inhibitors of AMA1-RON; Towards Development of Antimalarial Drug Lead: Primary Screen; Plasmodium falciparum AMA1 (3D7) - RON2 peptide interaction; AlphaScreen AMA1-biotinylated RON2 peptide binding; Potency, µM (titrated, usually from 58.2 µM), without a hit: top-dose activity change, negative = inhibition, actives largely listed as inhibitors; 360,000 tested, 0.2% active; AID 720542, 2013;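 also: potency is read from the fitted curve at half-maximal effect; 0% = vehicle wells and -100% = peptide control; nearly all actives have a fitted effect of over 45% in size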
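AMA1 (3D7) with his tag at 25 nM final met compounds first, then biotinylated RON2 peptide at 25 nM; detection used donor plus acceptor beads, 10 µg/mL apiece, read by AlphaScreen after 30 min at room temperature.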
Pf growth 96h = Primary qHTS for delayed death inhibitors of the malarial parasite plastid, 96 hour incubation; P. falciparum luciferase reporter growth, 96 h; Potency, µM (series often up to 28.7 µM), for inactives: at the top dose activity change, negative = inhibition, actives largely listed as inhibitors; 320,000 tested, 6.9% active; also: potency is read from the fitted curve at half-maximal effect; % is scaled to controls: 0 for no effect and ±100 for the full control effect
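Delayed-death screen, second-generation endpoint: infected erythrocytes, 2% hematocrit, 0.05% parasitemia final; 96 hours at 37 C, 5% CO2; luciferase detection reagent; luminescence decrease equals reduced growth.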
Pf growth 48h = Primary qHTS for delayed death inhibitors of the malarial parasite plastid, 48 hour incubation | P. falciparum luciferase growth in erythrocytes, 48 h | Potency, µM (series often up to 28.7 µM), without a hit: at the top dose activity change, negative = inhibition, usual class: inhibitors | 310,000 tested, 5.9% active | AID 504832, 2011; also: potency is read from the fitted curve at half-maximal effect; % is scaled to controls: 0 for no effect and ±100 for the full control effect
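Luminescence readout; reporter = integrated firefly luciferase in P. falciparum. RBC culture at 2% hematocrit, 0.1% parasitemia final, 37 C/5% CO2; decreased signal taken as growth inhibition.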
CHX counter = Cycloheximide Counterscreen for Small Molecule Inhibitors of Shiga Toxin; cell reporter, cycloheximide protein synthesis inhibition counterscreen; max response, %; 300,000 tested, 12% active; in the data active = max response mostly above about 13%, no sharp cut-off; inactive = mostly below about 14%; also: read at 38.3 µM for the half of the compounds with a filed dose; 0% is about no effect
* hit, by the source's call; i = inactive; ? = inconclusive; nt = not tested or not shown; [ ] = another dose, or the depositor's remark. Unless noted, calls follow the shape of the dose curve; as a rule, active = well fitted curve in the direction sought with a large enough effect; inconclusive = small, poorly fitted or top-dose-only effect, or another doubt; inactive = no such curve, though single readings can be large; an effect the other way counts as inactive or inconclusive.

SMILES	HCV inhibitor	Shiga toxin inh	AMA1-RON2 inh	Pf growth 96h	Pf growth 48h	CHX counter
O=C(N/N=C/c1ccc(-c2ccccc2[N+](=O)[O-])o1)c1cccnc1	-2%	6	7%	31%	1%	16*
COCCNC(=O)CN1C(=O)/C(=C/c2ccccc2)Oc2ccc(C(C)(C)C)cc21	-28%	-13	12%	39%	?	-2
O=C(NC1C=CS(=O)(=O)C1)c1sc2ccccc2c1Cl (configuration not stated)	?	32	0%	nt	8.3µM*	17*
Cc1ccc(NC(=O)Cn2nnc(-c3ccc4c(c3)OCO4)n2)cc1F	-9%	-3	6%	1%	11%	-4
Cc1nnc(Nc2ccc(C(=O)O)cc2)[nH]c1=O	4%	-19	-2%	3%	4%	-2
C=CCNC(=S)Nc1sc2c(c1C(=O)OCC)CCN(C(=O)OCC)C2	6%	24	37%	?	13µM*	-1
CSc1nc(-c2ccccc2)nn1C(=O)c1ccc(Cl)cc1	3%	14	10%	?	28%	17*
O=C(Nc1c(C(=O)c2ccccc2)oc2ccccc12)c1cc(-c2ccccc2O)n[nH]1	-20%	-5	23%[2.32 µM]	0.66µM*	1.5µM*	6
CN(C)S(=O)(=O)c1cccc(NC(=O)CSc2nc3c(cc2C#N)C(=O)CC(C)(C)C3)c1	5µM*	7	60%	?	9.3µM*	1
COc1cc(-c2cc3nc(NCc4ccco4)ccn3n2)cc(OC)c1OC	nt	nt	-7%	nt	nt	nt
Cc1occc1C(=O)NNC(=O)c1cccc(F)c1	16%	8	3%	275%	21%	14
Cn1cc(Cl)c(C(=O)N/N=C/c2ccc(OS(=O)(=O)c3ccccc3)cc2)n1	?	-13	9%	9.3µM*	?	21
CC(=O)Nc1ccc(NC(=O)C(C)Oc2ccc(Cl)cc2Cl)cc1 (configuration not stated)	?	-12	-3%	26%	?	-2
Cc1c(/C=N/NC(=O)CNc2ccccc2)c2ccccn2c1C(=O)c1ccncc1	-20%	-3	-1%	?	?	-2
O=C1NC(c2ccccc2)=C(c2ccccc2)C1=O	2%	-6	1%	10µM*	16%	1
Cc1cccc(Cn2c(N3CCN(C)CC3)nc3c2c(=O)[nH]c(=O)n3C)c1	29%	-4	11%	?	15%	1
NC(=O)c1ccccc1NC(=O)CSC1=NCCS1	5%	14	54%	?	0%	11*
CCOC(=O)c1nc(C)n(-c2ccc([N+](=O)[O-])cc2)n1	-8%	-3	6%	0%	50%	14
Cc1cc(C)c2nc3nc(C)c(C)cc3c(N)c2c1	-30%	70*	-16%	?	4.1µM*	20
Cc1ccc(C2CC(=O)C=C(NCC(C)C)C2)cc1 (configuration not stated)	-7%	-3	4%	-1%	?	-2
COc1cc(OC)c(OC)cc1CNCc1ccco1	29%	26	?	38%	28%	-3
COc1ccc2cc(C3CC(c4ccco4)=NN3S(=O)(=O)c3ccccc3)c(Cl)nc2c1 (configuration not stated)	?	33*	-20%	?	?	17
CCCN1CCN(C(=O)c2ccc(CS(=O)c3ccc(Br)cc3)o2)CC1 (configuration not stated)	nt	nt	5%	nt	nt	nt
CCN(C(=O)C(C)OC(=O)C1C(C(=O)OC)=C(C)NC(C)=C1C(=O)OC)c1ccccc1 (configuration not stated)	11%	-9	-2%	-2%	-8%	-6
CCOC(=O)c1c(C)[nH]c(C)c1S(=O)(=O)N(C)CC(=O)NCc1cccc(C)c1	11%	9	-5%	5.9µM*	?	0
SMILES	HCV inhibitor	Shiga toxin inh	AMA1-RON2 inh	Pf growth 96h	Pf growth 48h	CHX counter
NC(=O)c1ccc(NC(=O)CCc2nc3ccccc3s2)cc1	-9%	17	4%	-2%	-13%	12*
O=c1[nH]c(=O)n(Cc2ccccc2)c2c1C(C(F)(F)F)(C(F)(F)F)N=C(c1ccco1)N2	-1%	-14	23%	?	?	-1
O=C1c2ccsc2SCCN1Cc1cccc(F)c1	21%	-5	3%	31%	nt	-4
CCC(C)c1ccccc1N1CC(C(=O)Nc2cc(S(=O)(=O)N3CCOCC3)ccc2OC)CC1=O (configuration not stated)	-11%	nt	-2%	nt	nt	nt
CC1(C)CC(=O)C=C(c2ccc(COC(=O)Cc3ccccc3)cc2)C1=O	nt	nt	-23%	nt	nt	nt
CN1Cc2c(N3CCOCC3)nc(SCc3ccccc3)c(C#N)c2CC1(C)C	10µM*	-15	-8%	6%	0%	5
Cc1ccc(C(=O)N/N=C\c2ccc3c(c2)OCO3)cn1	6%	28	-10%	27%	9%	17
Clc1cccc(-c2csc(Nc3cccnc3)n2)c1	?	3	3%	?	?	12
COc1ccccc1NC(=O)Nc1nc(C(N)CC(C)C)cs1 (configuration not stated)	nt	nt	72%	nt	nt	nt
CCOC(=O)c1nc(C)n(-c2ccc(Cl)cc2)n1	1%	12	-14%	21%	31%	20*
COc1ccccc1OCC(=O)Nc1ccc2c(c1)OCO2	-24%	66*	-23%	-8%	46%	25*
O=C(Cn1cnc([N+](=O)[O-])n1)c1ccccc1	19%	22	-6%	?	27%	-3
C/C(=C/c1oc2ccc(O)cc2c1[N+](=O)[O-])N(C)C	?	14	?	15µM*	nt	13
O=C(Nc1ccc(N2CCOCC2)cc1)c1c(F)cccc1Cl	-21%	35	6%	6%	7%	11
CCCCC(c1nnnn1C1CCCC1)N1CCN(C(=O)c2ccco2)CC1 (configuration not stated)	-8%	19	-4%	nt	2.1µM*	8
CCOC(=O)C1CCN(C2CCN(C(=O)c3oc4c(F)cccc4c3C)CC2)CC1	-12%	-2	-11%	?	8.3µM*	-1
N#C/C(=C\Nc1ccc2cn[nH]c2c1)c1nc(-c2ccc(Cl)cc2)cs1	?	-9	9%	4.1µM*	?	-13
Cc1cccc(NC(=O)C2CCN(C(=O)NCc3ccccc3)CC2)c1C	4%	-8	-1%	?	2%	-5
O=C(c1cccc(F)c1)N1CCN(Cc2ccc3c(c2)OCO3)CC1	1%	nt	5%	19%	?	5
Cc1cc(C)nc(NS(=O)(=O)c2ccc(N/C=C/C(=O)c3ccc(Cl)cc3)cc2)n1	27%	20	16%	22%	11%	11*
COC(=O)c1cc2sc(Cl)cc2n1Cc1nc(-c2cccc(C)c2)oc1C	nt	7	nt	27%	nt	-3
O=C(CCCCl)Nc1c2c(nn1-c1ccccc1)CSC2	4%	8	-11%	8%	-9%	-1
